# In PubChem BioAssay (NCI):
# This is part of a sample that, as a whole, favours compounds with a hit. Of some 79,000 tested, about 15% had one in any assay. Unmarked numbers belong to inactive results. Calls of active or inactive are those of the source. No stated cut-off is given here; in the data, active means growth inhibition above about 70%; inactive means the rest.
# Tests used:
# [1] = NCI Yeast Anticancer Drug Screen. Data for the rad50 strain (AID 155);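 further: 0% = growth of vehicle-only cultures of the same strain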; settings: S. cerevisiae rad50 strain growth inhibition, stronger effect = higher value
# How it was run: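 Yeast carrying a defined DNA repair defect were exposed to test compounds, and growth was compared with vehicle-treated controls to give percent inhibition.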
# [2] = NCI Yeast Anticancer Drug Screen. Data for the sgs1 mgt1 strain (AID 161);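 further: 0% = growth of cultures given vehicle only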; settings: S. cerevisiae sgs1 mgt1 strain, stronger effect = higher value
# How it was run: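 Inhibition of yeast growth, normalised to vehicle-treated controls, is reported for a strain bearing genetic alterations in DNA damage repair.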
# [3] = NCI Yeast Anticancer Drug Screen. Data for the cln2 rad14 strain (AID 165);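 further: 0% = growth equal to vehicle treated cultures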; settings: S. cerevisiae cln2 rad14 strain, stronger effect = higher value
# How it was run: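 Each compound was tested on cln2 rad14 yeast. Inhibition of growth was calculated against vehicle-exposed controls.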
# [4] = NCI Yeast Anticancer Drug Screen. Data for the bub3 strain (AID 167); settings: S. cerevisiae bub3 mutant strain, stronger effect = higher value
# How it was run: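 Compounds were applied to a genetically altered yeast strain carrying a cell-cycle control defect. Growth inhibition was scored against vehicle-treated controls.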
# [5] = NCI Yeast Anticancer Drug Screen. Data for the mlh1 rad18 strain (AID 175); settings: S. cerevisiae mlh1 rad18 strain growth inhibition, stronger effect = higher value
# How it was run: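 Vehicle-treated cultures served as the reference for growth inhibition in a yeast strain carrying DNA damage repair alterations exposed to each compound.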
# [6] = NCI Yeast Anticancer Drug Screen. Data for the mec2-1 strain (AID 157); settings: S. cerevisiae mec2-1 strain, stronger effect = higher value
# How it was run: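 Vehicle-treated cultures served as reference for growth inhibition of compound-exposed mec2-1 yeast.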
# [7] = at 5.0 µM (retest, dose inferred, filed as 0.5)
# [8] = at 50.0 µM (retest, dose inferred, filed as 5.0)
Compound,"growth inhibition [1, 7]","growth inhibition [1, 8]",growth inhibition ([1]; at 50.0 µM),"growth inhibition [2, 7]","growth inhibition [2, 8]",growth inhibition ([2]; at 50.0 µM),"growth inhibition [3, 7]","growth inhibition [3, 8]",growth inhibition ([3]; at 50.0 µM),"growth inhibition [4, 7]","growth inhibition [4, 8]",growth inhibition ([4]; at 50.0 µM),"growth inhibition [5, 7]","growth inhibition [5, 8]",growth inhibition ([5]; at 50.0 µM),"growth inhibition [6, 7] [%]","growth inhibition [6, 8]",growth inhibition ([6]; at 50.0 µM)
CCOSc1ccccc1,3%,50%,34.3%,3%,74% (active),16.2%,2%,22%,16.1%,0%,74% (active),20.6%,21%,93% (active),56.7%,,,
O=C1C=CC(=O)N1c1ccc(Cl)cc1Br,,,,100% (active),100% (active),94.2% (active),68%,100% (active),92.4% (active),100% (active),99% (active),58.4%,28%,45%,92.5% (active),40,44%,94.3% (active)
COc1cc2c(oc(=O)c3cc(C)cc(OC)c32)c2c(C3OC(C)C(O)C(C)(O)C3O)ccc(O)c12 (stereo not given),80% (active),96% (active),90.2% (active),79% (active),96% (active),90.4% (active),75% (active),94% (active),90% (active),83% (active),97% (active),89.8% (active),90% (active),96% (active),88.8% (active),,,
CC[N+](CC)(CC)Cc1ccc(C[N+](CC)(CC)CC)cc1,8%,-4%,16.9%,,,,4%,7%,92.4% (active),5%,-4%,95.5% (active),2%,-4%,17.4%,1,-2%,54.2%
O=c1[nH]c2cc(Cl)ccc2nc1/C=C(\O)c1ccccn1,20%,79% (active),60%,,,,8%,64%,34.1%,21%,27%,44.5%,-1%,82% (active),88% (active),7,49%,37.8%
CC(C)NC(=O)OCc1c2c(n(C)c1COC(=O)NC(C)C)-c1ccccc1CC2,77% (active),97% (active),98.2% (active),,,,-5%,97% (active),97.8% (active),4%,98% (active),97.6% (active),26%,96% (active),98.2% (active),14,98% (active),98.6% (active)
O=C(c1ccc(O)cc1)c1ccccc1O,6%,76% (active),63.8%,-2%,14%,44.4%,-1%,3%,-7.55%,45%,41%,17.9%,-2%,23%,51.6%,,,
O=c1ccn(C2OC(COC(c3ccccc3)(c3ccccc3)c3ccccc3)C(O)C2O)c(=O)[nH]1 (stereo not given),,,,25%,99% (active),93.3% (active),30%,98% (active),92.4% (active),38%,98% (active),91.8% (active),31%,98% (active),90.3% (active),27,99% (active),92.9% (active)
Nc1ccc2c(SCC(=O)Nc3ccccc3-c3ccccc3NC(=O)CSc3c4ccccc4nc4cc(N)ccc34)c3ccccc3nc2c1,,,,33%,97% (active),91.2% (active),17%,97% (active),78.8% (active),27%,97% (active),90.5% (active),11%,96% (active),87.5% (active),24,98% (active),92.5% (active)
CCc1cccc(CC)c1NC(=O)CS,,,,-64%,90% (active),61.7%,-72%,90% (active),95.8% (active),-85%,92% (active),97.8% (active),-132%,93% (active),98% (active),-51,94% (active),97.7% (active)
